Out of some 52,000 compounds screened, about 1,700 (3.3%) were called active. The full list was thinned out, with actives kept by preference. A number with no mark means an inactive call. Cut-off read from the data, not from the text of the source: active = survival mostly below about 52% (no sharp cut-off); inactive = mostly above about 56%.

These results are taken from PubChem BioAssay AID463173 (ICCB-Longwood Screening Facility, Harvard Medical School, 2010).

The assay has as its system Wild type. The experiment in a line: growth inhibition of S. aureus wild type versus tarO mutant, primary screen, teichoic acid synthesis inhibitors, RN4220, OD600 (AID 463173). The note with it: S. aureus RN4220 wild type/DeltatarO growth, OD600, 18 h, hits give low values, screened at 18.75 µg/mL (by protocol).
Take `CCc1cccc(NC(=O)CCn2nc(C)cc2C)c1`: the survival is 77%. Next, `Cc1nn(-c2ccccc2)c(OC(=O)C(C)C)c1Sc1ccc(Cl)cc1`: 39%; `Cc1ccc(N(C(=O)c2cccc(C)c2)S(=O)(=O)c2ccc(Cl)cc2)cc1`: 65%.

Regarding `O=C(Cn1c(SCC(=O)Nc2ccc(F)cc2)nc2ccccc21)NCc1ccc(F)cc1`, the survival is 63%. `Cc1ccc(-n2nc(C(=O)Nc3ccc(C)c(F)c3)c(=O)n(C)c2=O)cc1`: the survival is 68%. As to `CCCCn1c(NCc2ccc(OC)cc2O)nc2ccccc21`, the survival was 88%. As for `COc1ccc(/C=C/C(=O)Nc2ccc3nc4c(c(Nc5ccccc5OC)c3c2)CCCC4)cc1`, the survival was 93%. Then `CCn1cc(C(=O)NCCCN(CC(C)C)CC(C)C)c(=O)c2cc(S(=O)(=O)N3CCc4ccccc4C3)ccc21`, with 80%; and `CC1CCc2nc3ncn(Cc4cccc(F)c4)c(=O)c3cc2C1` (stereo not given), with 66%. Then `COc1cccc(Nc2nc(-c3ccccc3)c3cc(C)ccc3n2)c1`, with 9% (active); and `CCS(=O)(=O)c1oc(-c2ccc(F)cc2)nc1S(=O)(=O)c1ccccc1`, with -1% (active). Then `Fc1ccc(-c2cn3cc(Cc4ccccc4Cl)sc3n2)cc1`, with 53%; and `CCCCN(CC)CCCNC(=O)c1ccc2c(c1)NC(=O)CN2C`, with 57%. For `O=C(CS(=O)(=O)c1cccc2nsnc12)Nc1cc(F)ccc1F`, the survival was 97%.

`Cc1cccc(OCC(=O)Nc2cccc(C(=O)OCc3cc(=O)n4c(C)csc4n3)c2)c1`: the survival is -6% (active). Consider `O=C(NC1CCCCCC1)c1ccc(CS(=O)c2ccc(Br)cc2)o1` (stereo not given), for which the survival was 94%. Regarding `CC(C)OCCCn1c(SCC(=O)c2ccccc2)nc2c(sc3ccccc32)c1=O`, the survival is 72%. Next, `CCOc1ccc(NC(=O)C(CC)n2c(=O)c(-c3ccccc3NC(C)=O)nc3ccccc32)cc1` (stereo not given): 64%. Next, `CC1=C(c2ccc(C)cc2)S(=O)(=O)N(Cc2ccc(C(=O)Nc3ccc(F)cc3C)cc2)C1=O`: 135%. Next, `CCOc1ccc(NC(=O)CSc2ncc3c(n2)-c2ccccc2N(C)S3(=O)=O)cc1`: 78%; `Cc1ccc(OCc2cc(=O)n3c4c(sc3n2)CCCC4)cc1C`: 80%. For `O=C(COc1ccc(Cl)cc1)OCc1cc(=O)n2nc(-c3cccs3)sc2n1`, the survival is -6% (active). Next, `CCOC(=O)C1CCCN(c2c(C(=O)c3ccccc3)cnc3ccc(F)cc23)C1` (stereo not given): 22%; `CCOC(=O)c1cc2sccc2n1CC(=O)NC(C)C`: 100%; `CC(=O)Nc1c(C)nn(-c2ccccc2)c1N1CCC(C(=O)NCc2ccc(Cl)cc2)CC1`: 81%. Next, `CC1(C)CC(=O)c2cc(C(=O)Nc3ccc(Cl)cc3)c(=O)[nH]c2C1`: 71%; `CC(C)c1cc(C(=O)NC(C)c2ccccc2)no1` (stereo not given): 81%; `COc1cc(-c2noc(CCC(=O)Nc3cc(C)ccc3C)n2)cc(OC)c1OC`: 82%. Next, `Cc1ccc(C)c(NC(=O)Cn2c(=O)n(CCCS(=O)(=O)C3CCCCC3)c(=O)c3ccccc32)c1`: 119%; `COc1ccc(OC)c(C2Nc3c(C)cc(C)cc3-c3cc(C)nn32)c1` (stereo not given): -14% (active); `CCn1c2ccccc2c2cc(CN3CCN(Cc4ccccc4F)CC3)ccc21`: 4% (active).

Take `COc1ccc(NC(=O)Cn2c(=O)n(-c3cccc(C)c3)c(=O)c3c2c2cc(C)ccc2n3C)cc1Cl`: the survival was 86%. Then `CCOc1ccc(C(=O)Nc2nnc(SCc3cc(=O)n4ccccc4n3)s2)cc1`, with 69%. In the case of `Cc1cccc(-n2c(SCC(=O)Nc3ccc(C)c(C)c3)nc3n[nH]c(C)c3c2=N)c1`, the survival is 76%. Take `Cn1c(SCC(=O)c2ccc(F)cc2)nnc1-c1ccccc1Br`: the survival is 74%. For `Cc1ccc2c(c1)c1c3n2CCN(C(=O)c2cccc(C(F)(F)F)c2)C3CCC1` (stereo not given), the survival was 5% (active). For the molecule `Cc1cc(C)c2sc(N3CCN(C(=O)c4ccc(N(C)C)cc4)CC3)nc2c1`, the survival is 136%. Then `Cc1ccccc1-c1ncnn1-c1sc2c(c1C#N)CCCCC2`, with 65%. Then `Cc1cc(OC(=O)c2cc(-c3ccc4c(c3)OCCO4)on2)ccc1Cl`, with -6% (active); and `CCc1ccc(NC(=O)CN(c2cc(C)cc(C)c2)S(=O)(=O)c2c(C)[nH]c(=O)[nH]c2=O)cc1`, with 68%; and `Cc1ccc2c(c1)sc1nc(-c3cc4ccccc4oc3=O)cn12`, with 76%. As for `Cc1cc(C)cc(NC(c2cccc(Cl)c2)c2nnc(-c3ccccc3)o2)c1` (stereo not given), the survival is 91%. For `CCCCN(C)C(=O)Cn1c(SCC(=O)Nc2ccc(C)c(C)c2)nc2ccccc21`, the survival was 14% (active).

With `Cc1cccc(-c2nc3c4ccccc4n(Cc4cccc(Cl)c4)c(=O)n3n2)c1`, the survival is 113%. Next, `Cc1cc2nn(-c3ccccc3)nc2cc1NC(=O)c1cccc2c(Cl)cccc12`: 70%; `COc1ccc(N2CC(NC(=O)c3ccco3)CC2=O)cc1OC` (stereo not given): 68%; `CCCCN(CC)CCNc1ncnc2onc(-c3ccc(Cl)cc3)c12`: 82%.

For the molecule `Cc1ccc(OCC(=O)Nc2c(C(=O)c3ccc(Cl)cc3)oc3ccccc23)cc1C`, the survival was 129%.

Consider `O=C(Cn1c(=O)sc2ccccc21)OCc1ccccc1`, for which the survival is 118%. Then `COc1cccc(C(=O)Nc2nc3nc(C)c(Cc4ccccc4)c(=O)n3[nH]2)c1`, with 105%; and `COc1cccc(N2CCN(C(=O)c3cnc4c(-c5ccc(F)cc5)c(C)nn4c3C)CC2)c1`, with -6% (active).

For `Cc1ccn2c(Nc3ccc(C(C)C)cc3)c(-c3cccs3)nc2c1`, the survival is 53%.

On to `CCOC(=O)CSc1nc2cc3c(cc2c(=O)n1CCCCCC(=O)NCc1ccc(OC)cc1)OCO3`, for which the survival was 71%. Then `COc1ccc(C(=O)CC2(O)C(=O)N(CCc3ccccc3)c3ccc(Br)cc32)cc1OC` (stereo not given), with 65%; and `CN(C)CCNC(=O)C(=O)NCC(c1ccc2c(c1)OCO2)N1CCOCC1` (stereo not given), with 73%.

Turning to `O=C(NCc1ccc(Cl)cc1)C(=O)NCC(c1cccs1)S(=O)(=O)c1ccc(Cl)cc1` (stereo not given), the survival is 58%. Then `CCOC(=O)c1cnc2cc(C(F)(F)F)ccc2c1N1CCN(c2ccc(F)cc2)CC1`, with 58%.

On to `COc1ccc(OC)c(NC(=O)N2CCC(CN3CCCCC3)CC2)c1`, for which the survival is 70%. Next, `CCC(=O)C1=C(c2ccc(OC)c(OC)c2)N(C(=O)CC)n2c(nnc2-c2ccc(C)cc2)S1`: 74%; `Cc1ccc(SCc2nc(-c3ccc(C(=O)NCCc4ccc(Cl)cc4)cc3)oc2C)cc1`: -4% (active); `Cc1cc2nc3c(=O)n(C)c(=O)n(C)c3nc2cc1N=CN(C)C`: 77%.

Regarding `CCc1ccc(C2NC(=O)c3[nH]nc(-c4cccc(OC)c4)c32)cc1` (stereo not given), the survival was 74%.

As for `Cc1ccc(C)c(Cn2c3ccccc3c3cnn(CC(=O)NCCC4=CCCCC4)c(=O)c32)c1`, the survival was 82%. Next, `Cc1ccc(-c2nonc2NC(=O)c2ccco2)cc1C`: 79%; `COc1ccccc1N1CCN(C(=O)c2nc(-c3ccc(C)cc3)n3c2CCCCC3)CC1`: 85%. Next, `COc1ccccc1N1CCN(CC(=O)N2CCCC2)CC1`: 94%.

In the case of `COc1ccccc1N1CCN(C(=O)c2ccc(CS(=O)c3ccccc3C)o2)CC1` (stereo not given), the survival was 75%. Next, `COc1ccc(-c2nc3c(c(SCC(=O)Nc4ccccc4F)n2)Cc2cc(C)ccc2O3)cc1`: 80%; `CCN(CC)C(=O)CSc1nc2cc3c(cc2c(=O)n1CCCC(=O)NCc1ccc(OC)cc1)OCO3`: 82%; `Cc1nc2ccccn2c(=O)c1NC(=O)c1ccc(C(F)(F)F)cc1`: -2% (active).

With `COc1ccc(NC(=O)c2ccco2)cc1NC(=O)C(C)C`, the survival was 90%. Next, `Cc1oc(-c2ccccc2Cl)nc1CS(=O)CC(=O)N1CCN(c2cccc(C(F)(F)F)c2)CC1` (stereo not given): 129%; `Cc1ccccc1CNC(=O)c1ccc(Cn2c(SCc3ccccc3)nc3cccnc32)cc1`: -2% (active); `O=C(NCc1ccc(F)cc1)C(=O)NCC(c1ccco1)S(=O)(=O)c1cccs1` (stereo not given): 0% (active).

As to `Cc1ccc(NC(=O)c2c(C)nc3sc(C(=O)Nc4ccc(F)cc4)c(N)c3c2-c2ccccc2Cl)c(C)c1`, the survival is 65%.

Turning to `CCOC(=O)c1cnc(-c2ccccc2)nc1Nc1ccc(C)cc1`, the survival is 111%. Next, `Clc1cccc(C2=NC(c3cccs3)=Nc3ccc(Br)cc3N2)c1`: 79%; `Cc1cccc(NC(=O)c2c(NC(=O)c3ccccc3)sc3c2CCCC3)c1`: 82%; `COc1ccc(-c2cc(C(=O)Oc3cccc(C)c3)c3cc(C)ccc3n2)cc1`: 19%.

As to `Cc1ccc2nc(-c3ccc(C)o3)c(Nc3ccc4c(c3)OCCO4)n2c1`, the survival was 19% (active).

For the molecule `CCCCN(C)C(=O)c1ccc2c(=O)n3nc(Nc4cc(C)ccc4C)sc3nc2c1`, the survival was 140%. Then `CC(C)Oc1ccc(CNC(=O)c2ccc(NC(=O)N3CCSc4ncccc43)cc2)cc1`, with 1% (active); and `CCN(C(=O)Cn1nc(Cc2ccncc2)c2ccccc2c1=O)c1ccc(OC)cc1`, with 74%; and `COc1ccccc1C1Nc2ccccc2-n2c(-c3ccccc3)c3c(=O)n(C)c(=O)n(C)c3c21` (stereo not given), with 65%. For the molecule `CC(C)Nc1nc(NC(C)C)nc(N(C)C)n1`, the survival is 115%. Next, `Cc1ccc(-c2nn3c(-c4ccc(C)cc4)nnc3c3ccccc23)cc1`: 20% (active); `COc1c(C)cccc1C(=O)Nc1ccc(Cl)c(-c2nc3cc(C)ccc3o2)c1`: -6% (active); `COc1ccc(OCCCn2c(C3CC(=O)N(c4ccc(F)cc4)C3)nc3ccccc32)cc1` (stereo not given): 85%. Next, `Cc1ccccc1NC(=O)CSc1nc(-c2ccc(F)cc2)nc2c1Cc1ccccc1O2`: 77%. Regarding `CCOc1ccc(NS(=O)(=O)c2ccc3[nH]cc(C(=O)N(C)Cc4ccccc4)c(=O)c3c2)cc1`, the survival was 1% (active).
